Inconclusive results are not listed. Values without a mark were called inactive. Active and inactive are the calls of the source. Calls come from the whole dose curve; as a rule, active = well fitted cell-killing curve with a large enough effect; inconclusive = small, poorly fitted or top-dose-only effect; inactive = flat fitted curve, though single readings scatter.
Assay: Cell Viability - LYMP2-010 (AID 981); note: nearly all actives have a fitted effect of over 55% in size
Settings: LYMP2-010 lymphoblastoid cell viability, qHTS; series mostly up to 92.2 µM; activity, negative = cytotoxicity: at the top concentration
From the text: NIH Chemical Genomics Center [NCGC]
NIH Molecular Libraries Screening Centers Network [MLSCN]
National Institutes of Environmental Health Sciences [NIEHS]
National Toxicology Program [NTP]
We have developed a 1536-well cell-based assay for quantitative high throughput screening (qHTS) against a number of cell lines to determine in vitro cytotoxicity of small molecules. This particular assay uses a human lymphoblastoid cell line (LYMP2-010) purchased from Coriell Institute for Medical Research.
NCGC Assay Protocol Summary:
The CellTiter-Glo luminescent cell viability assay (Promega) is a homogeneous method to measure the number of viable cells in culture. The end point readout of this assay is based on quantitation of intracellular ATP, an indicator of metabolic activity, using the luciferase reaction. Luciferase catalyzes the oxidation of beetle Luciferin to oxyluciferin and light in the presence of ATP. The luminescent signal is proportional to amount of ATP present.
Using the CellTiter-Glo luminescent cell viability assay, the amount of cellular ATP was measured in the lymphoblastoid cell line with complete culture medium following compound treatment for 24 hours. The assay was performed in opaque white Kalypsys 1536-well plates. In the screen, tetraoctylammonium bromide was used as positive control. Library compounds were measured for their ability to cause acute toxicity in the cell line, as reflected by a decrease in intracellular ATP levels, in a concentration-dependent manner. […] AC50 values were determined from concentration-response data modeled with the standard Hill equation.
qHTS protocol for CellTiter Glo lymphoblastoid cellular assay
[Step] [Parameter] [Value] [Description]
1. Reagent; 5 uL; 2500 lymphoblastoid cells/well
2. Time; 5 hr; 37 C incubation
4. Controls; 23 nL; Tetraoctylammonium bromide 6.4pM to 92 uM
5. Time; 24 hr; 37 C incubation
6. Reagent; 5 uL; CellTiter Glo reagent
7. Time; 30 min; Room Temperature
8. Detection; Luminescence; Viewlux plate reader
Keywords: cell viability, cytotoxicity, lymphoblastoid cell line, luminescence, NTPHTS, NTPHTS_NCGC, NIEHS, DSSTox, MLSMR, MLSCN, NIH Roadmap, qHTS, NCGC
% is set by controls: 0 for no effect and ±100 for the full control effect; potency is the fitted concentration of half-maximal effect.

Compound | activity, negative = cytotoxicity [%] | Potency
Nc1ccc(Cl)c(Cl)c1 | -0.946 | –
O=C(Cl)OCc1ccccc1 | -26.2 | –
ClC(Cl)c1ccccc1 | -1.86 | –
c1ccc(NNc2ccccc2)cc1 | 5.15 | –
COc1cc(-c2ccc(N)c(OC)c2)ccc1N | -14.2 | –
Oc1cc(Cl)cc(Cl)c1 | -12.3 | –
Oc1cc(Cl)ccc1Cl | -13.1 | –
CNC(=O)O/N=C/C(C)(C)S(C)=O (stereo not given) | -7.45 | –
C=CCCC#N | -13.1 | –
c1ccoc1 | 3.11 | –
O=C(O)C(Br)Br | -27.9 | –
CCOP(=S)(OCC)Oc1nc(Cl)c(Cl)cc1Cl | -14.2 | –
CCC(Cl)[N+](=O)[O-] (stereo not given) | -4.38 | –
O=[N+]([O-])c1cc(Cl)c(Cl)cc1Cl | -8.31 | –
Cc1ccc2c(C)cccc2c1 | -5.21 | –
ClC(Cl)C(Cl)Cl | -15.2 | –
CC(C)[N+](=O)[O-] | -13 | –
Cc1cccc(N)c1C | -24.2 | –
O=C(O)CCl | -5.81 | –
ClCC(Cl)Cl | 0.449 | –

Compound | activity, negative = cytotoxicity [%] | Potency
c1ccc(C2CO2)cc1 (stereo not given) | -0.992 | –
Cc1ccc(N)c(N)c1 | – | 12.6 µM (active)
CC(C)(COCC1CO1)COCC1CO1 (stereo not given) | -14.3 | –
Clc1ccc(Cl)c(Cl)c1 | -12.4 | –
C/C=C/CC#N | -11.3 | –
Nc1cc(Cl)ccc1Cl | -7.15 | –
CC(C)[C@]12CC(=O)[C@H](C)[C@H]1C2 | -6.54 | –
C=CCCl | -3.13 | –
OCCOCCO | -7.89 | –
Cc1ccc(N=C=O)cc1N=C=O | -13.6 | –
CCCCOCC1CO1 (stereo not given) | -5.17 | –
C1CC2OC2CC1C1CO1 (stereo not given) | -4.75 | –
FC(Cl)(Cl)Cl | -4.13 | –
Nc1ccc(-c2ccc(N)c(Cl)c2)cc1Cl | -24.1 | –
CC(=O)CCC(C)=O | 0.0427 | –
CCSC(=O)N1CCCCCC1 | 4.54 | –
Oc1cc(Cl)c(Cl)c(Cl)c1Cl | -20.4 | –
Cc1ccc2c(c1N)C(=O)c1ccccc1C2=O | -16.1 | –
O=C(O)CBr | -1.57 | –
CC(C)CON=O | -10.1 | –

Source: PubChem BioAssay (NCATS)
